In the supplement of paper PMC13380429:

Tested on: Vero E6 infected with SARS-CoV-2
Assay: inhibition of SARS-CoV-2 cytopathic effect; higher = more antiviral protection, active = above 15
Conditions: 48 h

Measured: inhibition of SARS-CoV-2 cytopathic effect

O=C(O)c1ccc(NC(=O)[C@H](Cc2ccc(O)cc2)NC(=O)c2ccccc2)cc1 [bentiromide]
inactive: 1 nM -1.4% | 8.33 nM 0.94% | 100 nM -1.51% | 833.33 nM -0.68% | 10000 nM 0.39%

CC(C)Oc1ccc2c(=O)c3cc(C(=O)O)ccc3oc2c1
inactive: 1 nM -2.35% | 8.33 nM -1.43% | 100 nM -1.13% | 833.33 nM -1.68% | 10000 nM -1%

CO/N=C(\C(=O)N[C@@H]1C(=O)N2C(C(=O)O)=C(CSc3nc(C)c(CC(=O)O)s3)CS[C@H]12)c1csc(N)n1 [cefodizime]
inactive: 1 nM -6.45% | 8.33 nM -0.68% | 100 nM -2% | 833.33 nM -0.21% | 10000 nM -4.2%

O=C(O)CCC(=O)C(=O)O [2-oxoglutaric-acid]
inactive: 1 nM -3.15% | 8.33 nM -0.14% | 100 nM 1.87% | 833.33 nM 0.16% | 10000 nM -2.21%

CC[C@H]1CN2CC[C@H]1C[C@@H]2[C@@H](O)c1ccnc2ccc(OC)cc12 [hydroquinidine]
inactive: 1 nM 2.34% | 8.33 nM 3.2% | 100 nM 0.81% | 833.33 nM 2.84% | 10000 nM 1.57%

CC(Oc1c(Cl)cccc1Cl)C1=NCCN1 (stereo not given) [lofexidine]
inactive: 1 nM 3.3% | 8.33 nM 3.14% | 100 nM 5.17% | 833.33 nM 7.76% | 10000 nM 1.15%

O=P(O)(NCCCl)NCCCl [palifosfamide]
inactive: 1 nM 0.85% | 8.33 nM 0.49% | 100 nM 3.57% | 833.33 nM -1.07% | 10000 nM -7.07%

CC[C@H]1[C@@H](O)[C@@H]2[C@H](CC[C@]3(C)[C@@H]([C@H](C)CCC(=O)O)CC[C@@H]23)[C@@]2(C)CC[C@@H](O)C[C@@H]12 [obeticholic-acid]
inactive: 1 nM 0.365% | 8.33 nM 1.41% | 100 nM 1.03% | 833.33 nM 2.73% | 10000 nM 1.65%

c1ccc2c(CC3=NCCN3)cccc2c1 [naphazoline]
inactive: 1 nM 1.08% | 8.33 nM 0.66% | 100 nM 0.05% | 833.33 nM 2.24% | 10000 nM 0.73%

c1ccc(-c2oc3ncnc(NC[C@@H]4CCCO4)c3c2-c2ccccc2)cc1
inactive: 1 nM 0.95% | 8.33 nM 0.57% | 100 nM 0% | 833.33 nM 0.71% | 10000 nM 1.78%

CCn1c(-c2nonc2N)nc2cncc(C(=O)N3CC[C@H](N)C3)c21
inactive: 1 nM 0.81% | 8.33 nM 3.31% | 100 nM 2.3% | 833.33 nM -3.28% | 10000 nM -2.39%

Cc1cc(C)c2nc(-c3ccccn3)cc(C(=O)Nc3ccc(S(=O)(=O)Nc4onc(C)c4C)cc3)c2c1
inactive: 1 nM -1.1% | 8.33 nM 1.15% | 100 nM -0.62% | 833.33 nM -9.3% | 10000 nM -3.05%

OCC(O)CN1CCN(c2ccccc2)CC1 (stereo not given) [dropropizine]
inactive: 1 nM -2.5% | 8.33 nM -2.56% | 100 nM -2.71% | 833.33 nM -2.45% | 10000 nM -3%

Cn1c(C#N)ccc1-c1ccc2c(c1)C(C)(C)OC(=S)N2 [tanaproget]
inactive: 1 nM 3.59% | 8.33 nM 4.95% | 100 nM 0.34% | 833.33 nM 3.55% | 10000 nM 1.06%

CCCC[N+]1(C)[C@@H]2C[C@@H](OC(=O)[C@H](CO)c3ccccc3)C[C@H]1[C@@H]1O[C@@H]12 (stereo not given in full) [butylscopolamine-bromide]
inactive: 1 nM -2.47% | 8.33 nM -2.18% | 100 nM -2.19% | 833.33 nM 0.56% | 10000 nM -1.1%

Cc1nc(N)sc1CCN [amthamine]
inactive: 1 nM -1.84% | 8.33 nM -1.83% | 100 nM -2.06% | 833.33 nM 0.97% | 10000 nM 0.76%

CCCCC/C=C\C=C\CCCCCCCCC(=O)O [trans-10,cis-12-conjugated-linoleic-acid]
inactive: 1 nM -0.53% | 8.33 nM -2.2% | 100 nM -2.88% | 833.33 nM -2.64% | 10000 nM 7.84%

CNC(=N)NCCC[C@H](N)C(=O)O [targinine]
inactive: 1 nM -1.27% | 8.33 nM 4.65% | 100 nM 8.19% | 833.33 nM 0.16% | 10000 nM 3.97%
